From PubChem
DT40 TDP1 CPT – DT40-hTDP1 cell growth loss with CPT; chicken DT40 Tdp1-/-;hTDP1 cells + 20 nM CPT, ATP luminescence, 48 h; Potency, µM (titrated, usually from 46.2 µM), most hits filed as inhibitors; 12% of 420,000 active; note: nearly all actives have a fitted effect of over 55% in size
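Cell growth measured by CellTiter-Glo luminescence after a minimum 48 h, 37 C compound exposure with 20 nM CPT in Tdp1-knockout DT40 cells stably expressing hTDP1, seeded 400/well; qHTS titration format.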
KB-V1 MDR tox – KB-V1 MDR subline cytotoxicity; KB-V1 MDR cells viability, CellTiter-Glo, 72 h; Potency, µM (series often up to 46.1 µM), actives largely listed as cytotoxic; 3.4% of 400,000 active; AID 1347076; note: nearly all actives have a fitted effect of over 60% in size
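In this primary screen, KB-V1 cells overexpressing P-gp are incubated with library compounds (lowest to highest concentration) for 72 h at 37 degrees C before a luminescent ATP viability read.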
KB-3-1 cytotox – kills parental KB-3-1 adenocarcinoma cells; KB-3-1 viability, CellTiter-Glo ATP luminescence, 72 h; Potency, µM (doses to about 46.1 µM), most hits filed as cytotoxic; 1.4% of 400,000 active; AID 1347075; note: nearly all actives have a fitted effect of over 60% in size
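Luminescent ATP read-out (CellTiter-Glo) measures survival of drug-naive KB-3-1 cells after 72 h compound exposure at 37 °C. Titration series was screened from lowest to highest concentration, with DMSO vehicle plates as background controls.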
DT40 TDP1 no CPT – qHTS for Inhibitors of human tyrosyl-DNA phosphodiesterase 1 (TDP1): qHTS in cells in absence of CPT. DT40 Tdp1-/- hTDP1 cells, no CPT, ATP luminescence, 48 h. Potency, µM (titrated, usually from 46.2 µM), usual class: inhibitors. 15% of 420,000 active. AID 686978, 2013; note: nearly all actives have a fitted effect of over 55% in size
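A cellular qHTS used chicken DT40 cells lacking endogenous Tdp1 but carrying stably transfected human TDP1. Compounds were applied without camptothecin, and cell growth kinetics were judged by ATP-dependent luminescence after ≥48 hr.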
HT1080NT lethal – kills 2HG-producing HT-1080-NT fibrosarcoma cells. HT-1080-NT fibrosarcoma viability, CellTiter-Glo ATP luminescence, 48 h. Potency, µM (doses to about 46.1 µM), actives largely listed as cytotoxic. 1.6% of 360,000 active. AID 686970;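 note: NT is the 2HG producing partner of a matched IDH1 knockdown line; nearly all actives have a fitted effect of over 55% in size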
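Read-out is CellTiter-Glo luminescence after 10 minutes at room temperature, following 48 hours' compound treatment of HT-1080-NT cells (750 cells/well, RPMI, 5% FBS, 37 degrees C).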
HT1080 IDH1KD tx – kills HT-1080 cells with IDH1 knockdown | AID 686971 | Potency, µM (top dose mostly 46.1 µM), actives largely listed as cytotoxic | HT-1080 IDH1 knockdown viability, ATP luminescence, 48 h | 2% of 360,000 active
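In this qHTS, HT-1080 cells depleted of IDH1 are exposed for 48 h at 37 °C to compound titrations. Toxicity is scored from CellTiter-Glo luminescence, with DMSO as full viability and medium alone as none.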
Of the large screens only hits and unclear results are named; the others gave an inactive call. Only some compounds are listed: those with a hit (about 19% of all), similar ones and a draw of the others. Calls come from the whole dose curve; as a rule, active = well fitted curve in the direction sought with a large enough effect; inconclusive = small, poorly fitted or top-dose-only effect, or another doubt; inactive = no such curve, though single readings can be large; an effect the other way counts as inactive or inconclusive.

COc1ccc(NC(=O)c2cnn(-c3ccccc3)c2C)c(OC)c1	none
COc1ccc(OC)c(NC(=O)c2cnn(-c3ccc(C)cc3)c2C2CCNCC2)c1	DT40 TDP1 CPT 21µM, DT40 TDP1 no CPT 26µM (no result: HT1080NT lethal, HT1080 IDH1KD tx)
Cc1cc(=O)n2[nH]c(-c3ccc(Cl)cc3)cc2n1	DT40 TDP1 CPT 18µM, KB-3-1 cytotox inconclusive, DT40 TDP1 no CPT 21µM
Cc1cnc(C=NNC(N)=S)c2cccc(N)c12	DT40 TDP1 CPT 3.3µM, KB-V1 MDR tox 7.3µM, DT40 TDP1 no CPT 3.7µM, HT1080 IDH1KD tx inconclusive
C#CCN(C[C@@H]1[C@@H](OC(=O)NC2CCCC2)[C@@H](OC(=O)NC2CCCC2)Cn2c(=O)ccc(=O)n21)S(=O)(=O)c1ccc(C)cc1	DT40 TDP1 CPT 2.6µM, DT40 TDP1 no CPT 2.3µM, HT1080NT lethal 7.3µM, HT1080 IDH1KD tx 8.2µM
COc1ccc2c(c1)OC[C@H]1c3cc4c(cc3O[C@@H]21)OCO4	none (no result: KB-V1 MDR tox, KB-3-1 cytotox, HT1080NT lethal, HT1080 IDH1KD tx)
Cc1ccc(NC(=O)c2cnn3c(C(F)F)cc(-c4ccccc4)nc23)c(C)c1	DT40 TDP1 no CPT 18µM (no result: HT1080NT lethal, HT1080 IDH1KD tx)
CCOC(=O)[C@]12CCC=C1N(Cc1ccc(Cl)cc1Cl)C(=O)[C@H](CC(=O)NCCCN1CCCC1=O)C2	DT40 TDP1 CPT 18µM, DT40 TDP1 no CPT inconclusive
COc1cc(OC)c(NC(=O)C2CC(=O)N(c3ccc4c(c3)OCCO4)C2)cc1Cl (stereo unspecified)	none
COc1ccc(-c2nn(-c3ccccc3)cc2C(=O)NC(=S)N2CCOCC2)cc1OC	DT40 TDP1 CPT inconclusive, DT40 TDP1 no CPT inconclusive, HT1080NT lethal inconclusive, HT1080 IDH1KD tx inconclusive
Cn1c(/C=C/c2ccccc2)nc2ccccc21	DT40 TDP1 CPT inconclusive, DT40 TDP1 no CPT 16µM, HT1080NT lethal inconclusive, HT1080 IDH1KD tx inconclusive
CC(=O)c1ccc(N2CCN(C(=S)Nc3cccc(Cl)c3)CC2)cc1	KB-V1 MDR tox 23.1µM, DT40 TDP1 no CPT inconclusive
CN(Cc1ccco1)c1ccnc(-c2ccoc2)n1	none (no result: KB-V1 MDR tox, KB-3-1 cytotox, HT1080NT lethal, HT1080 IDH1KD tx)
COc1ccc(-c2cc(C(=O)N3CCN(c4ccccc4)CC3)c3ccccc3n2)cc1	DT40 TDP1 CPT 3.3µM, KB-V1 MDR tox 7.3µM, KB-3-1 cytotox inconclusive, DT40 TDP1 no CPT 4.6µM, HT1080NT lethal inconclusive, HT1080 IDH1KD tx 1.8µM
NC(=S)Nc1cc(Cl)cc(Cl)c1	DT40 TDP1 CPT inconclusive, DT40 TDP1 no CPT inconclusive
COCC(C)NC(=O)c1cnn2c(C(F)F)cc(-c3ccccc3)nc12 (stereo unspecified)	DT40 TDP1 no CPT inconclusive (no result: HT1080NT lethal, HT1080 IDH1KD tx)
COc1cccc(-c2cc3nc(NCc4ccc(C)cc4C)n(C)c(=O)c3s2)c1	DT40 TDP1 CPT inconclusive, KB-V1 MDR tox inconclusive, KB-3-1 cytotox inconclusive, DT40 TDP1 no CPT inconclusive
CC(=O)Nc1ccccc1-c1nc2ccccc2n(CC(=O)c2ccc(Br)cc2)c1=O	DT40 TDP1 CPT inconclusive, DT40 TDP1 no CPT inconclusive (no result: HT1080NT lethal, HT1080 IDH1KD tx)
COc1ccccc1N(O)C1CC(=O)N(c2ccc(Br)cc2)C1=O (stereo unspecified)	DT40 TDP1 CPT 18.4µM, DT40 TDP1 no CPT inconclusive
Cc1ccc(C)c(N2CCN(C(=O)c3ccc(-c4nc(COc5ccccc5)c(C)o4)cc3)CC2)c1	DT40 TDP1 CPT 23µM, DT40 TDP1 no CPT 15µM (no result: HT1080NT lethal, HT1080 IDH1KD tx)
O=C(c1ccccc1)N1CCN2C(=O)c3ccccc3C12c1ccc(Cl)cc1 (stereo unspecified)	DT40 TDP1 CPT 20.6µM, KB-V1 MDR tox inconclusive, KB-3-1 cytotox inconclusive, DT40 TDP1 no CPT 18.4µM
C1=NN(c2ccccc2)C=NN1c1ccccc1	DT40 TDP1 no CPT inconclusive
CC[C@@H]1Cc2[nH][nH]c(=O)c2[C@@H](c2ccc(Cl)cc2)O1	none
CCCCNC(=S)N(C)/N=C/c1c(C)[nH]c2ccccc12	KB-V1 MDR tox inconclusive
O=C(NCc1cccnc1)c1cc2nc(-c3cccs3)cc(C(F)(F)Cl)n2n1	DT40 TDP1 CPT inconclusive, DT40 TDP1 no CPT inconclusive
CC1CCN(C(=O)/C=C/c2ccc(C(C)(C)C)cc2)CC1	DT40 TDP1 CPT inconclusive, KB-V1 MDR tox inconclusive, DT40 TDP1 no CPT 21µM
